In PubChem BioAssay AID1159580 (chemical genetic matrix, 2015):
Among all 5,500 compounds or so, about 2,000 (36%) were called active. About 18% were inconclusive and are not listed. Rule as the data show it: active = normalized growth mostly below about 0.91 (no sharp cut-off); inconclusive = no clear call, values can overlap the other calls; inactive = mostly above about 0.92. This is one part of the list.

Experiment: chemical genetic growth profiling, strain panel (AID 1159580);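 also: tested at 20 µM; growth read once vehicle control cultures reached saturation at 30 °C; 1 = growth at the plate median or of vehicle wells; lower values mean less growth of the strain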
Details: S. cerevisiae deletion strains, growth OD

Measured: normalized growth

CC1(C)C(=O)N(CCN2CCC(C(=O)c3ccc(F)cc3)CC2)c2ccccc21
inactive: locus YAL013W, strain DEP1, hits give low values 0.998 | locus YAL040C, strain CLN3, hits give low values 1.01 | locus YCL061C, strain MRC1 (second series), hits give low values 0.999 | locus YDR150W, strain NUM1, hits give low values 0.998 | locus YDR363W, strain ESC2, hits give low values 0.992 | locus YER002W, strain NOP16, hits give low values 1.01 | locus YGR229C, strain SMI1, hits give low values 0.993 | locus YNL128W, strain TEP1, hits give low values 1.03 | locus YNL175C, strain NOP13, hits give low values 1.02 | locus YNL197C, strain WHI3, hits give low values 1.02 | locus YNL224C, strain SQS1, hits give low values 1.02 | locus YNL322C, strain KRE1, hits give low values 1 | locus YOR083W, strain WHI5 (second series), hits give low values 0.969 | locus YPL055C, strain LGE1, hits give low values 0.982
